# Bioassay records: PubChem BioAssay, several laboratories
# Mcl-1 Bim block: human Bim-Mcl-1 interaction inhibition | Q07820 | Bead-based flow cytometry, Bim peptide-Mcl-1 binding | inhibition, % at 10 µM | actives 0.1% (n = 190,000) | AID 1009; in the data active means inhibition above about 40%
# Target sequence (Q07820 whole entry, looked up): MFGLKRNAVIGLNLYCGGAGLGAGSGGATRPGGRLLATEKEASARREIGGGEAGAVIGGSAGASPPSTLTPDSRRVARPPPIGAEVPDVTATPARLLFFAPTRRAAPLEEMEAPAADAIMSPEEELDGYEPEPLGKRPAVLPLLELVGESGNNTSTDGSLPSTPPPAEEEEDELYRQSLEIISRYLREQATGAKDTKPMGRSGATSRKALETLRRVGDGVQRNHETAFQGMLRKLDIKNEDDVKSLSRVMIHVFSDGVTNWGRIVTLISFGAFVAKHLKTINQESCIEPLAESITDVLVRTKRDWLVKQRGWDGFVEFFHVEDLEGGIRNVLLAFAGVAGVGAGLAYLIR
# MCL1-BIM inh: disrupts human MCL1 binding to BIM-BH3 peptide; actives 0.68% (n = 320,000); inhibition, % at 10.9 µM; Q07820; GST-MCL1 / FITC-Bim-BH3 fluorescence polarization;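 active means inhibition above the mean inhibition of all tested compounds plus 3 SD, set per campaign, cut at about 40% in these data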;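 further: higher means more loss of mP so more displacement of Bim peptide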
# Mcl1 Noxa PPI: disrupts binding of human Mcl-1 to Noxa peptide; Q07820; TR-FRET Mcl-1/Noxa peptide binding, 2 h; inhibition, % at 21.7 µM; actives 1.5% (n = 220,000); AID 1022;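 active means compounds that cut the protein-peptide binding signal by more than 50% relative to plate controls in a single-dose test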;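 further: His-tagged Mcl-1 with rhodamine Noxa BH3 peptide and terbium anti-His antibody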
# Mcl1 Bid PPI: disrupts binding of human Mcl-1 to Bid peptide. actives 0.97% (n = 220,000). Q07820. TR-FRET Mcl-1/Bid-Dy647 peptide binding, 1536-well. inhibition, % at 21.7 µM;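 active means compounds that cut the binding signal by more than half at the single screening dose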;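 further: His-tagged Mcl-1 with europium anti-His antibody binding Bid BH3 peptide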
# GLD-1 TGE inh: GLD-1-TGE RNA interaction inhibition (C. elegans). Q17339. purified GLD-1 + fluorescein TGE RNA, fluorescence polarization. inhibition, % at 5.96 µM. actives 0.44% (n = 320,000);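 active means percent inhibition above a per-plate cutoff, the plate mean of test compounds plus 3 SD, cut at about 30% in these data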
# BCLXL inh: inhibitors of human Bcl-xL | actives 0.7% (n = 320,000) | inhibition, % at 10.9 µM | GST-Bcl-xL / FITC-Bim BH3 peptide fluorescence polarization;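 active means inhibition above the mean of all tested compounds plus 3 SD, cutoff set per campaign, cut at about 30% in these data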;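 further: inhibitors lower millipolarization by displacing the labeled peptide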
# Target sequence (Q07817 whole entry, looked up): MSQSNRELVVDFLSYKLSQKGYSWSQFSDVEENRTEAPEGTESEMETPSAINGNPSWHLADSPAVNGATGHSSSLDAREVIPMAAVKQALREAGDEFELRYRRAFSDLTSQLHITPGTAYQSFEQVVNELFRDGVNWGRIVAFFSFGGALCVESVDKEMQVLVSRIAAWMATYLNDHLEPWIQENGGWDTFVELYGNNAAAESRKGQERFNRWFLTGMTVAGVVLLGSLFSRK
# Bcl-xL conf: counter-screen for MCL1 inhibitors: confirmation of human Bcl-xL inhibitors; shares compounds with MCL1-BIM inh; actives 54% (n = 1,700); inhibition, % at 10.9 µM; GST-Bcl-xL / FITC-Bim BH3 peptide FP binding;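 active means inhibition above a cutoff equal to the mean inhibition of all tested compounds plus 3 SD, cut at about 30% in these data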
# MCL1 inh confirm: confirmation of human MCL1 and BIM-BH3 interaction inhibitors | shares compounds with MCL1-BIM inh | GST-MCL1 / FITC-Bim-BH3 fluorescence polarization | inhibition, % at 10.9 µM | actives 61% (n = 1,700);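 active means inhibition above the average of all tested compounds plus 3 SD, cut at about 40% in these data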
# Hits are given with their value; . = inactive; / = no result given; + = active, no number. A selection: hits, their analogues and other compounds. The true share with any hit is near 2.3%.
SMILES,Mcl-1 Bim block,MCL1-BIM inh,Mcl1 Noxa PPI,Mcl1 Bid PPI,GLD-1 TGE inh,BCLXL inh,Bcl-xL conf,MCL1 inh confirm
Nc1c(C(=O)N/N=C/c2cccnc2)oc2nc(-c3ccco3)cc(-c3ccco3)c12,/,60.9,.,.,.,67.9,.,.
Cc1ccccc1OCc1nc2ccccc2c(=O)n1/N=C/c1cn[nH]c1-c1ccc(Br)cc1,.,.,.,.,.,.,/,/
N#C/C(=C\c1cc(O)c(O)c(O)c1)C(N)=O,/,53,.,.,.,.,.,.
COc1ncnc2c1NC1=C(S2)C(=NCCC(=O)O)CC(C)(C)C1,.,162.5,.,.,102.6,144.5,170.8,198.1
COc1cccc(N/C=C/C(=O)c2ccc(Br)cc2)c1,/,.,/,/,.,.,/,/
Nc1nn2c(-c3ccccc3)cc(=O)[nH]c2c1N=Nc1ccc(O)cc1,.,64,.,80,.,.,38,74
Cc1ccc(C=C2C(Cl)=C(Cl)C(Cl)=C2Cl)cc1,/,69,53,.,.,.,.,.
[O-][n+]1c2ccccc2[n+]([O-])c2cc(O)ccc21,/,46,/,/,.,.,45,77
COc1cccc2c1C(=O)c1c(O)c3c(c(O)c1C2=O)C[C@@](O)(C(=O)CO)C[C@@H]3O[C@H]1C[C@H](N)[C@@H](O)[C@H](C)O1,/,+,/,/,+,+,+,+
O=C1C=C(O)c2c(O)cc(O)c(O)c2C1=O,/,95,/,/,.,.,.,97
COc1ccc(C(C)(C)NC(=O)C2CCC(=O)N(CCCN3CCCC3=O)C2)cc1 (stereo not drawn),/,.,/,/,.,.,/,/
CCOC(=O)C1=C(CSc2nc3c(cc2C#N)CN(C)CC3)OC(N)=C(C#N)C1c1ccc(Cl)cc1 (stereo not drawn),.,52,.,.,33,40,41,44
COc1ccccc1CCCNC(=O)C1CCC(=O)N(CCc2ccc(Cl)cc2)C1 (stereo not drawn),/,.,/,/,.,.,/,/
CCN1CC=C2C(C#N)=C(N)C(C#N)(C#N)[C@H](c3cccc(OC)c3OC)[C@H]2C1,.,151,/,/,114,136,52,65
Cn1cc(CCC(=O)NCc2ccc(Cl)cc2)c2ccccc21,/,53,/,/,.,.,.,.
C[C@@H]1Cc2c(O)c(O)cc(O)c2C(=O)O1,/,.,.,.,.,.,/,/
O=C(CSc1nnc(SCc2ccccc2)s1)N/N=C/C=C\c1ccco1,.,43,54,.,.,.,31,59
CC(=O)[C@]1(O)Cc2c(O)c3c(c(O)c2[C@@H](O[C@H]2C[C@H](N)[C@H](O)[C@H](C)O2)C1)C(=O)c1ccccc1C3=O,/,+,/,/,+,+,+,+
COc1cc2c(ccc3cc(OC)c(OC)c(O)c32)cc1O,/,78.2,107.3,.,.,.,.,82.3
CC(=O)c1c(Cl)nc2cccc3c2c1-c1ccccc1C3=O,/,59,/,/,.,54,40,.
Cc1cc(CNC(=O)CC2C(=O)NCCN2Cc2ccccc2C(F)(F)F)on1 (stereo not drawn),.,.,.,.,.,.,/,/
COc1cccc(Cn2c(=S)[nH]c3ccc(N4CCOCC4)cc3c2=O)c1,.,41,.,.,.,.,.,.
O=c1ccc2cc3c4c(c2o1)CCCN4CCC3,.,105.1,.,.,88.9,97.0,154.9,182.4
CC1(C(=O)NNC(=O)c2ccc(=O)oc2)CC1Br (stereo not drawn),/,58,.,.,.,37,41,52
CCCCn1c(N)c(S(=O)(=O)c2ccc(C)cc2)c2nc3ccccc3nc21,.,.,.,.,.,.,/,/
SMILES,Mcl-1 Bim block,MCL1-BIM inh,Mcl1 Noxa PPI,Mcl1 Bid PPI,GLD-1 TGE inh,BCLXL inh,Bcl-xL conf,MCL1 inh confirm
O=C(CSc1nc2ccsc2c(=O)n1Cc1ccccc1)NCC1CCCO1 (stereo not drawn),.,.,.,.,.,.,/,/
Cc1ccc(Cl)cc1NC(=O)C1CC1c1ccccc1 (stereo not drawn),/,.,/,/,.,.,/,/
O=C(/C=C/c1ccco1)NC(=S)Nc1ccc(C(=O)O)cc1,/,66.7,/,/,.,34.4,.,.
COc1cccc(OC)c1OCc1cc(C2C3CCCC=C3C(C#N)=C(N)C2(C#N)C#N)c(C)cc1C (stereo not drawn),.,.,.,.,.,.,/,/
COCCNc1nnc(SCC(=O)NNC(=O)c2ccc([N+](=O)[O-])cc2)s1,/,75,/,/,.,.,.,.
CCc1cc(CN2CCOCC2)c(NC(=O)c2ccccc2)s1,.,.,.,.,.,.,/,/
COc1ccc2nc(N3CCCC3)c(C#N)cc2c1,.,67,.,.,49,74,115,130
COc1ccc(/C=N/Nc2nc(C)cc(-c3ccccc3)n2)c(OC)c1,/,.,/,/,.,.,/,/
CCn1cc(C(=O)NN)c(=O)c2cc(F)c(N3CCOCC3)cc21,/,41.1,/,/,.,.,.,.
Fc1ccc(F)c(C2=NNC(=NCC3CCCO3)SC2)c1 (stereo not drawn),.,.,.,.,.,.,/,/
CCN(CC(=O)Nc1c(F)cccc1F)C(=O)/C=C/c1ccc2ccccc2n1,/,86,/,/,.,32,.,90
CSc1nsc(/C=C/Nc2ccc(O)cc2C)c1C#N,.,49,55,.,71,60,43,.
CCCNC(=O)c1ccc(COc2ccc(CCC)cc2OC)o1,/,.,/,/,.,.,/,/
CN(CC(=O)Nc1ncn[nH]1)S(=O)(=O)c1cc(Cl)ccc1Cl,/,.,/,/,.,.,/,/
N#C/C(=C\c1ccc(O)c(O)c1)C(=O)Nc1cccc2ncccc12,/,71,/,/,.,.,33,69
CCOc1cc(C(=O)NC(C)CCc2ccccc2)cc(OCC)c1OCC (stereo not drawn),/,.,/,/,.,.,/,/
CC(=O)Nc1ccc(N=Cc2nc(-c3ccc(C)cc3)oc2O)cc1,.,90,65,64,31,89,60,61
COc1ccccc1OCC(=O)N/N=C/C=C/c1ccc([N+](=O)[O-])o1,.,41,.,.,.,.,.,.
CCCCc1cc(=O)oc2cc(C)cc(OC(C)C(=O)NCc3ccncc3)c12 (stereo not drawn),/,.,/,/,.,.,/,/
CCCCNC(=O)c1ccc2nc(-c3ccco3)c(-c3ccco3)nc2c1,.,60,93,.,.,41,.,.
COc1ccc(N(Cc2cc3cc(OC)ccc3[nH]c2=O)C(=O)C2CCCO2)cc1 (stereo not drawn),.,.,.,.,.,.,/,/
CCN(CC(=O)Nc1c(F)cccc1F)C(=O)c1ccc2ccccc2n1,/,.,/,/,.,.,/,/
